The values below come from PubChem BioAssay (NCATS).

The nature of experiment [1]: Primary qHTS for inhibitors of nuclear receptor binding SET domain protein 2 (NSD2) in an RCH-ACV wild type WT cells (2C) (AID 1645877; note: nearly all actives have a fitted effect of over 70% in size; note: potency is the fitted concentration of half-maximal effect; for activity change, negative = cell killing: % is set by controls: 0 for no effect and ±100 for the full control effect). (Quantitative high-throughput screening tests each substance at several concentrations.)
The target in experiment [2] is Glutathione peroxidase 1 (Homo sapiens) (UniProt P07203). In words: Primary qHTS Assay for Inhibitors of Recombinant Selenoprotein Glutathione Peroxidase 1 (GPX1) (AID 1845191). For activity, negative = inhibition: % is set by controls: 0 for no effect and ±100 for the full control effect. Note: nearly all actives have a fitted effect of over 65% in size. Note: potency is the fitted concentration of half-maximal effect. A digest of the protocol:
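GR-coupled readout: NADPH consumption tracked by fluorescence, ex 340/em 450 nm, at t=0 and after 15 min at RT. Final mix 10 nM GPX1, 1 mM GSH, 0.5 mM CHP, 0.5 mM NADPH, 100 nM GR, 0.01% BSA, following 30 min enzyme–compound preincubation.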

The nature of experiment [3]: Primary fluorescence-based thiol-reactive (MSTI) qHTS assay for identification of artifact compounds. (AID 1845221).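 Note: series mostly up to about 54 µM; thiol-reactive compounds lower the probe fluorescence signal; nearly all actives have a fitted effect of over 65% in size.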 A digest of the protocol:
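In PBS pH 7.4 with 2% DMSO, each compound met 4 uM MSTI for one hour at ambient temperature, shielded from light, before fluorescence detection.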

In experiment [4] the test system is Nanoluciferase (engineered Oplophorus gracilirostris luciferase). Put plainly: Primary Nanoluciferase (NLuc) qHTS assay for identification of artifact compounds. (AID 1845222).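 Note: series mostly up to about 54 µM; 0% = DMSO and -100% = no enzyme.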 An outline of the steps:
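Diluted conditioned medium from NLuc-expressing S16 cells treated with compounds for 15 min at room temperature, then Nano-Glo substrate added; luminescence read after 5 min. Percent inhibition versus no-enzyme and DMSO controls fitted to 4-parameter Hill equation.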

Experiment [5] can be described thus: Primary redox qHTS assay for identification of artifact compounds. (AID 1845223).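 Note: 0% = DMSO and 100% = reference compound.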 A digest of the protocol: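 Redox-cycling detection via DTT (250 uM final) oxidation coupled to Amplex Red (25 uM)/HRP (250 mU/mL) in HBSS. 15 min preincubation plus 30 min after DTT, room temperature. Ex/Em 525/598 nm; 4-parameter Hill fit against DMSO and 10 uM DA3003.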
Experiment [6] addresses Phospholipid hydroperoxide glutathione peroxidase GPX4 (Homo sapiens) (UniProt P36969). In words: Primary qHTS Assay for Inhibitors of Recombinant Selenoprotein Glutathione Peroxidase 4 (GPX4) (AID 1845192). For activity change, negative = inhibition: series mostly up to about 50 µM; % is set by controls: 0 for no effect and ±100 for the full control effect. Note: nearly all actives have a fitted effect of over 65% in size. Note: potency is the fitted concentration of half-maximal effect. A digest of the protocol:
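Steps: GPX4 plus compound, 30 min RT; add GR/GSH/NADPH master mix; start with cumene hydroperoxide; read 340/450 nm fluorescence at 0 and 15 min. Finals were 200 nM GPX4, 1 mM GSH, 0.5 mM CHP, 0.5 mM NADPH, 100 nM GR.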

Experiment [7] addresses Luciferin 4-monooxygenase (Photinus pyralis) (UniProt P08659). In words: Primary firefly luciferase (FLuc) qHTS assay for identification of artifact compounds. (AID 1845220).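 For activity change, negative = inhibition: series mostly up to about 54 µM; plate controls were DMSO vehicle for no effect and no enzyme for full effect.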 Note: nearly all actives have a fitted effect of over 60% in size. An outline of the steps:
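D-luciferin and ATP (10 uM each, final) in Tris acetate buffer pH 7.6 were incubated with compounds for 15 min at room temperature. The reaction was started with 10 nM Photinus pyralis luciferase and luminescence read after 5 min. Percent inhibition was fitted to a 4-parameter Hill equation.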

Each structure is given as a SMILES string. Where “and” joins values, the source holds several entries; their conditions need not be identical. Equal entries are not always repeated. Unmarked numbers belong to inactive results. Records with an inconclusive call do not appear. Calls of active or inactive are those of the source. Calls come from the whole dose curve; as a rule, active = well fitted curve in the direction sought with a large enough effect; inconclusive = small, poorly fitted or top-dose-only effect, or another doubt; inactive = no such curve, though single readings can be large; an effect the other way counts as inactive or inconclusive.

Sequence of Phospholipid hydroperoxide glutathione peroxidase GPX4 (Homo sapiens) (P36969 whole entry, looked up): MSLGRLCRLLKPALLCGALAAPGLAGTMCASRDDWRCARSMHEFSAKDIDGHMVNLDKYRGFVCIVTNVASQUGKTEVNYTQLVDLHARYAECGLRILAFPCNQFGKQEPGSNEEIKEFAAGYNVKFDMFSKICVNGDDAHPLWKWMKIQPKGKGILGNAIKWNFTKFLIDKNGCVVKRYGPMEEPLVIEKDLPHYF
Sequence of Glutathione peroxidase 1 (Homo sapiens) (P07203 whole entry, looked up): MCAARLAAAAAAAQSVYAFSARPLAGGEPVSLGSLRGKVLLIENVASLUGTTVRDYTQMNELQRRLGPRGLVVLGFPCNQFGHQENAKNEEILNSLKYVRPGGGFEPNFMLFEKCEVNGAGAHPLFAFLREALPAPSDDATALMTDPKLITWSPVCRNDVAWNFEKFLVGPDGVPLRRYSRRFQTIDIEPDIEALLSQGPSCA

As to `O=C(c1ccc(/C=C/c2n[nH]c3ccccc23)cc1)N1CCNCC1`, the Potency in experiment [1] is 515 nM (active) and 1.86 µM (active). Also, the Potency entry in experiment [2], in experiment [3], in experiment [4] and in experiment [5] was “inactive” throughout.

As to `CCOC(=O)C(CCc1ccccc1)NC1CSC(c2cccs2)CN(CC(=O)O)C1=O` (configuration not stated), the Potency result in experiment [1], in experiment [6], in experiment [7], in experiment [3] and in experiment [4] was “inactive” throughout.

With `CO/N=C(/C(=O)N[C@@H]1C(=O)N2C(C(=O)O)=C(Cn3ccc(=N)n3CCO)CS[C@H]12)c1csc(N)n1`, the Potency result in experiment [1], in experiment [7], in experiment [4] and in experiment [5] was “inactive” throughout. The Potency in experiment [2] was 8060 nM (active).

For `N#Cc1cc(F)cc(-c2nc(-c3ccccn3)no2)c1`, the Potency entry in experiment [1], in experiment [2], in experiment [3], in experiment [4] and in experiment [5] was “inactive” each time.

`O=C(Nc1ccc(S(=O)(=O)Nc2nccs2)cc1)C(c1ccccc1)c1ccccc1`: the Potency result in experiment [1], in experiment [6], in experiment [7], in experiment [3], in experiment [4] and in experiment [5] was “inactive” each time.

Consider `C[C@@H]1C[C@@H]2O[C@H]2/C=C\C=C\C(=O)Cc2c(Cl)c(O)cc(O)c2C(=O)O1`, for which, in experiment [1], the Potency was 450 nM (active). Further, the Potency result in experiment [6], in experiment [7], in experiment [3] and in experiment [4] was “inactive” each time.

With `CC(=O)OC1C(=O)C2(C)C(O)CC3OCC3(OC(C)=O)C2C(OC(=O)c2ccccc2)C2(O)CC(OC(=O)C(O)C(NC(=O)c3ccccc3)c3ccccc3)C(C)=C1C2(C)C` (configuration not stated), the Potency in experiment [1] is 6.5 nM (active). Moreover, the Potency entry in experiment [6], in experiment [7], in experiment [3], in experiment [4] and in experiment [5] was “inactive” each time.

In the case of `COc1ccc2nc(S(=O)(=O)Cc3ncc(C)c(OC)c3C)[nH]c2c1`, the Potency entry in experiment [1], in experiment [6], in experiment [7], in experiment [3], in experiment [4] and in experiment [5] was “inactive” in each case.

Turning to `CC1(C=O)CC[C@]2(C(=O)O[C@@H]3O[C@H](CO)[C@@H](O)[C@H](O)[C@H]3O)CC[C@]3(C)C(=CCC4[C@@]5(C)C[C@H](O)[C@H](O[C@@H]6OC[C@@H](O)[C@H](O)[C@H]6O)[C@@](C)(CO)C5CC[C@]43C)C2C1` (some centres not stated), the activity change, negative = cell killing in experiment [1] is -3.33% [at 9.23 µM]. Further, the Potency entry in experiment [6] was “inactive”. Besides, the outcome in experiment [7] is “inactive [at 11.6 µM]”. Besides, in experiment [3], the activity change, negative = thiol reactive was 182% [at 11.5 µM]. Moreover, the activity, negative = inhibition in experiment [4] was 2.01% [at 11.6 µM]. Moreover, the redox activity (% of DA3003) in experiment [5] is 8.25% [at 11.5 µM].

Take `CC1(C)CC(NC(=O)C(=O)Nc2ccc(Br)cc2)CC(C)(C)N1`: the Potency in experiment [1] is 5780 nM (active). Further, the Potency entry in experiment [6], in experiment [7], in experiment [3], in experiment [4] and in experiment [5] was “inactive” each time.

Take `CCOC(=O)C(CCc1ccccc1)NC(C)C(=O)N1C(=O)N(C)CC1C(=O)O` (configuration not stated): the Potency entry in experiment [1], in experiment [6], in experiment [7], in experiment [3], in experiment [4] and in experiment [5] was “inactive” each time.

Turning to `C[C@@H]1O[C@@H](O[C@H]2[C@H](O)[C@@H](O)[C@H](OC[C@H]3O[C@@H](OC(=O)[C@]45CCC(C)(C)C[C@H]4C4=CCC6[C@@]7(C)CC[C@H](O[C@@H]8OC[C@H](O)[C@H](O[C@@H]9O[C@H](CO)[C@@H](O)[C@H](O)[C@H]9O)[C@H]8O)[C@@](C)(CO)C7CC[C@@]6(C)[C@]4(C)CC5)[C@H](O)[C@@H](O)[C@@H]3O)O[C@@H]2CO)[C@H](O)[C@H](O)[C@H]1O` (some centres not stated), in experiment [1], the outcome was “inactive [at 9.23 µM]”. The activity change, negative = inhibition in experiment [6] is -3.72% [at 9.73 µM]; in experiment [7], 2.93% [at 11.6 µM]. In experiment [3], the activity change, negative = thiol reactive was 205% [at 11.5 µM]. In experiment [4], the activity, negative = inhibition was 3.4% [at 11.6 µM].

`Cc1cc(C)nc(NS(=O)(=O)c2ccc(NC(=S)NC(=O)COc3ccc(Br)cc3Cl)cc2)n1`: the Potency result in experiment [1], in experiment [6], in experiment [7], in experiment [3], in experiment [4] and in experiment [5] was “inactive” throughout.

With `CC(C)CC1NC(=O)C(C)NC(=O)C(CC(C)C)OC(=O)CCCNC1=O` (configuration not stated), the Potency entry in experiment [1], in experiment [6], in experiment [7], in experiment [3] and in experiment [4] was “inactive” each time.

Regarding `CCC1C(=O)OC23C=C[C@@H]4C(C(=O)O)=CO[C@H](O[C@@H]12)[C@@H]43` (some centres not stated), in experiment [1], the Potency was 18300 nM (active). For the same compound, the Potency result in experiment [2], in experiment [7], in experiment [4] and in experiment [5] was “inactive” in each case.

Take `CC(=O)OC1C(OC(=O)c2ccccc2)C2C(C)(C)CC(=O)CC2(C)C23CCC(C)(C2)C(O)CC13` (configuration not stated): the Potency entry in experiment [1], in experiment [6], in experiment [7], in experiment [3] and in experiment [4] was “inactive” throughout.

In the case of `CCC1C(=O)N(C)c2cnc(Nc3ccc(C(=O)NC4CCC(N5CCN(CC6CC6)CC5)CC4)cc3OC)nc2N1C(C)C` (configuration not stated), the Potency in experiment [1] is 25.8 nM (active). The Potency result in experiment [6], in experiment [7], in experiment [3] and in experiment [4] was “inactive” in each case.

With `COc1ccc(CNC(=O)c2sc3nc(C)cc(C)c3c2N)cc1`, the Potency result in experiment [1], in experiment [6], in experiment [7], in experiment [3], in experiment [4] and in experiment [5] was “inactive” throughout.

As to `O=C(O)c1cn(C2CC2)c2cc(N3C[C@@H]4C[C@H]3CN4)c(F)cc2c1=O`, the Potency entry in experiment [1], in experiment [7], in experiment [3], in experiment [4] and in experiment [5] was “inactive” throughout. Further, the Potency in experiment [6] was 10100 nM (active).

In the case of `CC(Nc1ncnc2nc[nH]c12)c1cc2cccc(Cl)c2c(=O)n1-c1ccccc1` (configuration not stated), in experiment [1], the Potency was 468 nM (active). The Potency entry in experiment [6], in experiment [7], in experiment [3] and in experiment [4] was “inactive” throughout.

For the compound `CC(C)Oc1ccc(C(=O)NC(CNC(=O)CN(C)C)Cc2ccc(-c3cn4cccc(C(C)O)c4n3)cc2)cc1Cl` (configuration not stated), the Potency in experiment [1] is 64.9 nM (active). Also, the Potency entry in experiment [6], in experiment [7], in experiment [3], in experiment [4] and in experiment [5] was “inactive” each time.

For `NC(=O)Nc1cc(-c2cccc(F)c2)sc1C(=O)NC1CCCNC1` (configuration not stated), the Potency in experiment [1] was 81.7 nM (active). Moreover, the Potency entry in experiment [6], in experiment [7], in experiment [3], in experiment [4] and in experiment [5] was “inactive” in each case.

For `O=C1OCC(c2ccccc2)=C1Cc1ccccc1`, the Potency result in experiment [1], in experiment [6], in experiment [7], in experiment [3] and in experiment [5] was “inactive” in each case.

For `CC(C)(F)C[C@@H](N[C@@H](c1ccc(-c2ccc(S(C)(=O)=O)cc2)cc1)C(F)(F)F)C(=O)NC1(C#N)CC1`, the Potency entry in experiment [1], in experiment [6], in experiment [7], in experiment [3], in experiment [4] and in experiment [5] was “inactive” throughout.
